# Sampled rows, rich in hits. Any-hit rate of the full collection: about 21%.
# CHX counter: counter-screen for Shiga toxin inhibitors: cycloheximide protein synthesis inhibition; cell reporter, cycloheximide protein synthesis inhibition counterscreen; max response, %; 12% of 300,000 active; in the data active = max response mostly above about 13%, no sharp cut-off; inactive = mostly below about 14%; note: read at 38.3 µM for the half of the compounds with a filed dose; 0% is about no effect
# Pf growth 96h: P. falciparum growth inhibition at 96 hours; 6.9% of 320,000 active; P. falciparum luciferase reporter growth, 96 h; Potency, µM (titrated, usually from 28.7 µM), for the others: at the highest dose activity change, negative = inhibition, hits mostly inhibitors; AID 504834; note: potency is the fitted concentration of half-maximal effect; % is set by controls: 0 for no effect and ±100 for the full control effect
#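 Infected RBCs, 2% Hct / 0.05% parasitemia final; luciferase-reporter P. falciparum; cpd 96 h, 37 C, 5% CO2; luciferase detection reagent; luminescence.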
# NS1 inh: inhibitors of influenza NS1 protein function. 0.4% of 270,000 active. Potency, µM (top dose mostly 46.1 µM), for the others: at the top dose activity, positive = more growth; calls by dose curve; note: potency is the fitted concentration of half-maximal effect; actives are rising curves; nearly all actives have a fitted effect of over 50% in size
#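 A cell-based growth assay was used: compounds that relieve NS1-induced slow growth of budding yeast raise OD600. Assay medium was yeast nitrogen base with ammonium sulphate and -URA supplement, pH 6.0, with 2% galactose.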
# Pf growth 48h: inhibits P. falciparum growth in the first generation, 48 h. P. falciparum luciferase growth in erythrocytes, 48 h. Potency, µM (top dose mostly 28.7 µM), inactives show at the top dose activity change, negative = inhibition, hits mostly inhibitors. 5.9% of 310,000 active; note: potency is the fitted concentration of half-maximal effect; % is set by controls: 0 for no effect and ±100 for the full control effect
#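 Luciferase-expressing parasites in RBCs, 2% Hct / 0.1% parasitemia final; RPMI 1640 + 0.5% Albumax; 37 C, 5% CO2, one generation; luminescence read-out, lower signal = inhibition.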
# Shiga toxin inh: inhibitors of Shiga toxin in Vero cells; inhibition, % at 38.7 µM; 9.2% of 290,000 active; Vero cells, Shiga toxin protein synthesis inhibition reporter; AID 2315; in the data active = inhibition mostly above about 28%, no sharp cut-off; inactive = mostly below about 43%; note: 0% is about no effect
# * = called active by the depositor; i = inactive; ? = inconclusive; . = no result given; + = active, no number. Unless noted, calls come from the whole dose curve; as a rule, active = well fitted inhibition curve with a large enough effect; inconclusive = small, poorly fitted or top-dose-only effect, or another doubt; inactive = no such curve, though single readings can be large or run the other way.
SMILES,CHX counter,Pf growth 96h,NS1 inh,Pf growth 48h,Shiga toxin inh
O=C(NCc1ccc(F)cc1)c1noc2c1CCCCC2,20.8*,?,-16.9%,31.4%,31.9
Clc1ccc(-c2nc3ccccn3c2CN2CCOCC2)cc1,20.5*,4.0%,-15.1%,?,25.0*
CCOC(=O)C1(Cc2ccccc2Cl)CCN(C(=O)CN2CCOC2=O)CC1,42.6*,38.9%,-3.8%,0.0%,74.7*
Cc1c(C2N3CC4(C)CN2CC(C)(C3)C4=O)c2ccccc2n1C (stereo not given),-1.2,?,1.9%,19.3%,28.5
CC(=NCc1cccc(Cl)c1)c1nc(-c2ccco2)oc1O,22.9*,?,-0.5%,?,48.6*
N#Cc1ccccc1NC(=O)Nc1ccccc1,-3.0,51.1%,-3.1%,8.7%,-5.1
CN(C)C(/C=C/Nc1cccc([N+](=O)[O-])c1)=C(C#N)C#N,13.3,0.0%,.,33.9%,16.5
COc1cc(OC)cc(C(=O)OCCCOC(=O)c2cc(OC)cc(OC)c2)c1,1.3,-3.6%,-7.1%,5.0%,-23.7
CCC1NC(C(=O)O)Cc2c1[nH]c1ccccc21 (stereo not given),.,15.1%,.,-21.3%,.
CN(C)c1ccc(C2NCC(CCl)O2)cc1 (stereo not given),-2.7,20.7%,-51.0%,-5.5%,-4.6
O=C(CCN1C(=O)c2ccccc2C1=O)N1CCC(c2ccccc2)C1 (stereo not given),20.6*,.,-32.1%,6.5%,123.3
O=C1CC(=Nc2ccccc2)NN1c1ccccc1,13.6*,13.1µM*,11.3%,?,-2.4
CCOc1ccc(S(=O)(=O)N2CCN(C(=S)NCc3ccccc3)CC2)cc1,0.9,2.08µM*,3.0%,2.33µM*,-9.9
CCOC(=O)C1CCN(C(=O)COc2ccc(S(=O)(=O)N3CCOCC3)cc2C)CC1,-2.0,?,5.0%,-11.8%,-9.3
CCc1cc(C(=O)Cc2ccccn2)c(O)cc1O,6.8,-1.9%,2.4%,.,40.6
CCOC(=O)N/N=C(C)/C=C/c1ccco1,20.6*,?,6.3%,-15.0%,31.4
Cc1ccc(-c2nc(-c3ccncc3)no2)cc1,52.0*,111.5%,-3.7%,85.0%,71.6*
Nc1nc(-c2ccccc2)nn1S(=O)(=O)c1ccccc1,8.2,-13.6%,-3.1%,-0.9%,7.8
COc1ccc(C(=O)NC(C(=O)NCCc2ccc3c(c2)OCCO3)C(C)C)cc1 (stereo not given),21.5*,-25.7%,.,-1.4%,74.3*
c1ccc(-c2ccc(CN3CCSCC3)cc2)cc1,24.6*,13.1µM*,-16.5%,262.2%,77.3*
COc1ccccc1N1CC(C(=O)Nc2ccccc2N2CCCC2)CC1=O (stereo not given),.,15.3%,.,25.9%,.
COc1ccccc1/C=C1/SC(=S)N(C(C)C(=O)NC2C=CS(=O)(=O)C2)C1=O (stereo not given),18.7*,?,14.7%,?,19.5
Cc1ccc(-n2nc3c(=O)n(CCCC(=O)NCc4ccco4)nc(C)c3c2C)cc1,6.1,?,-12.2%,11.7µM*,1.5
COc1cccc(C2c3[nH]c4ccccc4c3C[C@H]3C(=O)N(C4CC4)CC(=O)N23)c1 (stereo not given in full),-2.6,1.85µM*,3.3%,3.29µM*,-5.9
CCN(CC)S(=O)(=O)c1cccc(C(=O)NC(Cc2c[nH]c3ccccc23)c2nnc3n2CCC3)c1 (stereo not given),-2.3,8.28µM*,-9.4%,9.28µM*,-6.6
SMILES,CHX counter,Pf growth 96h,NS1 inh,Pf growth 48h,Shiga toxin inh
O=S(=O)(c1ccccc1)[C@@]1(c2ccccc2)C[C@@H]2ON=C(c3cccc(Br)c3)[C@@H]2C1,.,?,.,11.7µM*,.
COc1cc(C2c3[nH]c4ccccc4c3C[C@@H]3C(=O)N(Cc4ccco4)CC(=O)N23)cc(OC)c1OC (stereo not given in full),-5.2,3.7µM*,8.8%,2.33µM*,-2.4
CCOC(C[n+]1c(-c2ccccc2)cc(C)cc1-c1ccccc1)OCC,.,1.47µM*,.,1.47µM*,.
CSc1nc2nc(C)cc(-c3ccccc3)n2n1,-0.9,.,-6.9%,13.1%,-1.3
O=C(CSC(=S)N1CCCCC1)N1N=CCC1c1ccccc1 (stereo not given),70.9*,.,10.7%,43.9%,163.0*
COc1ccc(-n2c(-c3ccco3)nc3c(cnn3-c3ccccc3C)c2=O)cc1,-2.9,?,-0.9%,?,-4.8
CCCn1c(N)c(N(CCOC)C(=O)/C=C/c2ccc(C(=O)OC)cc2)c(=O)[nH]c1=O,5.3,?,.,2.3%,-1.1
CCOC(=O)c1c(N)sc(N)c1C(=O)OCC,-0.4,-5.4%,9.2%,?,-6.7
O=C1c2ccccc2C(=O)c2c1ncn2-c1ccccc1,-1.2,56.5%,17.6%,4.65µM*,-7.1
COC(=O)c1ccc(NC(=O)c2cc3sccc3n2C)cc1,39.7*,5.6%,-3.6%,48.0%,121.7*
Cc1ccccc1NC(=O)c1cccc(NC(=O)c2ccco2)c1,6.9,?,-67.6%,31.1%,8.4
COc1ccc(C2CC(c3ccccc3)=NN2c2ccc(N)cc2)cc1 (stereo not given),39.3*,?,?,?,43.9*
COc1cccc(C(C(=O)NC2CCCCC2)N(CCN2CCOCC2)C(=O)C2COc3ccccc3O2)c1 (stereo not given),-1.8,0.1%,2.7%,-29.9%,-3.2
Cc1ccccc1C(=O)Nc1cccc(NC(=S)NC(=O)c2cccs2)c1,-1.0,2.4%,-1.3%,?,15.4
C=CCOc1c(Cl)cc(CNc2ccc(N(C)C)cc2)cc1OC,41.9*,?,28.2%,?,84.7
CN1CCc2nc3sc(C(=O)C45CC6CC(CC(C6)C4)C5)c(N)c3cc2C1,5.9,2.62µM*,?,9.28µM*,-10.1
O=C(OCC(=O)N1CCCCCC1)c1cccs1,37.5*,19.9%,-15.3%,6.0%,84.3*
CCCn1c(N)c(C(=O)CN2CCN(S(=O)(=O)c3cccs3)CC2)c(=O)[nH]c1=O,-3.6,-0.8%,-0.6%,2.0%,2.7
Cc1nc(NCc2ccccc2)sc1C(=O)Nc1ccccc1,26.3*,89.3%,.,54.4%,49.6*
CC(C)(C)OC(=O)CNC(=O)c1[nH]cnc1C(=O)N[C@@H](CCCCNC(=O)OC(C)(C)C)C(=O)OC(C)(C)C,-0.8,?,-1.2%,?,-6.6
Cc1cc(N2CCN(C)CC2)nc2ccc(NC(=S)NCCCN3CCc4ccccc4C3)cc12,-8.2,24.0%,-0.8%,?,-10.5
CC1(C)Oc2ccc(C(=O)NC3CCCC3)cc2N(CC(=O)NC2CCCCC2)C1=O,-2.5,-5.3%,3.8%,-7.3%,-13.9
COc1ccccc1OCc1ccc(C(=O)NCC2CCCO2)o1 (stereo not given),3.8,-31.2%,-38.9%,.,54.2
O=C(c1cc2ccccc2oc1=O)N1CCCC1,-3.8,.,4.2%,6.1%,-1.5
Oc1cc(-c2ccncc2)cc2cccnc12,.,5.22µM*,.,?,.
SMILES,CHX counter,Pf growth 96h,NS1 inh,Pf growth 48h,Shiga toxin inh
C(=C\c1nc(N2CCCCCC2)c2ccccc2n1)/c1ccccc1,23.4*,50.0%,-41.6%,-96.1%,35.7*
Cc1c(Cl)cccc1NC(=O)CCC(=O)NNC(=O)c1ccccc1,0.5,25.5%,5.5%,20.0%,-15.8
COc1cccc(-c2nnc(NC(=O)c3cccs3)s2)c1,11.6,15.3%,0.2%,39.8%,14.1
COc1ccc(NC(=O)CN(C)C(=O)CCCc2nc3ccccc3s2)cc1,.,8.7%,.,-17.7%,.
CCN(Cc1ccccc1)C(=O)c1ccc(Cl)cc1[N+](=O)[O-],-5.7,?,.,-14.7%,-11.0
CCOC(=O)C1CCN(Cc2nc3ccc(Cl)cc3n2CCO)CC1,1.8,86.6%,2.1%,-8.7%,-16.2
COc1ccc(N(C(=O)c2cnsn2)C(C(=O)NC2CCCCC2)c2ccncc2)cc1 (stereo not given),-0.6,?,3.5%,-8.0%,-14.1
